Measured values taken from PubChem BioAssay (NCATS).
Results filed as inconclusive are left out. Active and inactive are the calls of the source. Unless noted, calls follow the shape of the dose curve; as a rule, active = well fitted cell-killing curve with a large enough effect; inconclusive = small, poorly fitted or top-dose-only effect; inactive = flat fitted curve, though single readings scatter.

Key:
[1] = Cell Viability - LYMP2-020 (AID 986); also: series mostly up to about 92 µM; nearly all actives have a fitted effect of over 55% in size
Outline: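 qHTS, 2500 cells/well; 5 hr then 24 hr compound exposure, 37 C; CellTiter-Glo luminescence after 30 min RT; ATP decrease taken as cytotoxicity; AC50 via Hill equation; tetraoctylammonium bromide positive control.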

[2] = Cell Viability - LYMP2-022 (AID 987); also: nearly all actives have a fitted effect of over 55% in size
Outline: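 Luminescent ATP read-out (CellTiter-Glo, 30 min, RT) after 24 hr, 37 C compound exposure of 2500 human lymphoblastoid cells/well in complete medium. Cytotoxicity taken as concentration-dependent ATP loss; AC50 from standard Hill equation.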

[3] = Cell Viability - LYMP2-024 (AID 988); also: nearly all actives have a fitted effect of over 60% in size
Outline: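 ATP-based luminescence (CellTiter-Glo, 30 min RT) after 24 h compound exposure at 37 C of 2500 lymphoblastoid cells/well; decrease in ATP taken as cytotoxicity. qHTS concentration-response fitted to standard Hill equation for AC50.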

[4] = Cell Viability - LYMP2-026 (AID 989); also: nearly all actives have a fitted effect of over 50% in size
Outline: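 qHTS cytotoxicity: 2500 cells/well, 5 hr 37 C, compound 24 hr 37 C, CellTiter-Glo 30 min RT, luminescence. Tetraoctylammonium bromide positive control. AC50 via standard Hill fit.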

[5] = Cell Viability - LYMP1-002 - Assay at 40 hr (AID 994); also: nearly all actives have a fitted effect of over 60% in size
Outline: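 qHTS cytotoxicity; 2500 cells/well, 5 hr 37 C settle, compound 40 hr 37 C. CellTiter-Glo, 30 min RT, luminescence (ATP). Concentration-response, Hill fit → AC50. Pos. ctrl tetraoctylammonium bromide.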

[6] = qHTS Assay for Identification of Small Molecule Inducers of Hypoxia Response (AID 2120; active = well fitted curve in the direction sought with a large enough effect in the signal ratio, with a control signal flat, not every such curve was filed as active; the % refers to the signal ratio)
Outline: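 Read-out: CCF4 FRET emission ratio 460nm/530nm (excitation 405nm), converted to %Activity, with AC50 fitted across a compound titration. ME-180 cells carried an HRE-driven beta-lactamase reporter; compound exposure 17 h, 37 degrees C.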

[7] = Cell Viability - LYMP1-002 - Assay at 24 hr (AID 993)
Outline: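 CellTiter-Glo luminescence (intracellular ATP) after 24 h compound exposure, 37 C, in LYMP1-002 human lymphoblastoid cells; decreased ATP taken as cytotoxicity. AC50 from standard Hill fit of concentration-response curves.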

Measured: Potency

COC(=O)c1ccccc1
inactive: [1] | [2] | [3] | [4] | [5] | [6]

O=[N+]([O-])c1c(Cl)cc(Cl)cc1Cl
inactive: [1] | [2] | [3] | [4] | [7] | [5] | [6]

CCC1CO1 (stereo not drawn)
inactive: [1] | [2] | [3] | [4] | [5] | [6]

CC(=O)c1ccc([N+](=O)[O-])cc1
inactive: [1] | [2] | [3] | [4] | [7] | [5] | [6]

Nc1nc(-c2ccccc2)cs1
inactive: [1] | [2] | [3] | [4] | [7] | [5] | [6]

CCCCCNCCCCC
inactive: [1] | [2] | [3] | [4] | [5] | [6]

CC(C)(C)OCC1CO1 (stereo not drawn)
inactive: [1] | [2] | [3] | [4] | [5] | [6]

CN(C)c1cccc(O)c1
inactive: [1] | [2] | [3] | [4] | [7] | [5] | [6]

Nc1ccccc1[N+](=O)[O-]
inactive: [1] | [2] | [3] | [4] | [7] | [5] | [6]

C1CCCC1
inactive: [1] | [2] | [3] | [4] | [7] | [5] | [6]

C=Cc1ccccn1
inactive: [1] | [2] | [3] | [4] | [7] | [5] | [6]

CC(O)COC(C)(C)C (stereo not drawn)
inactive: [1] | [2] | [3] | [4] | [7] | [5] | [6]

CC1CCCO1 (stereo not drawn)
inactive: [1] | [2] | [3] | [4] | [7] | [5] | [6]

Cc1cccc(C)c1[N+](=O)[O-]
inactive: [1] | [2] | [3] | [4] | [7] | [5] | [6]

Cc1cccc(Br)c1
inactive: [1] | [2] | [3] | [4] | [7] | [5] | [6]

S=C([S-])NCCNC(=S)[S-].[Zn+2]
inactive: [1] | [2] | [3] | [4] | [7] | [5] | [6]

C=CC(=O)OCCCC
inactive: [1] | [2] | [3] | [4] | [7] | [5] | [6]

O=C1OC(=O)c2c(Cl)c(Cl)c(Cl)c(Cl)c21
inactive: [1] | [2] | [3] | [4] | [7] | [5] | [6]

BrC/C=C/CBr
inactive: [1] | [2] | [3] | [4] | [5] | [6]

C=CCCCCCCC=C
inactive: [1] | [2] | [3] | [4] | [7] | [5] | [6]

CCCCCCCCN
inactive: [1] | [2] | [3] | [4] | [5] | [6]

Nc1cccc(N)c1
inactive: [1] | [2] | [3] | [4] | [7] | [5] | [6]

Clc1ccccn1
inactive: [1] | [2] | [3] | [4] | [7] | [5] | [6]

Cc1ccc([N+](=O)[O-])c(N)c1
inactive: [1] | [2] | [3] | [4] | [7] | [5] | [6]

C[C@@H]1O[C@@H](O[C@@H]2[C@@H](O)[C@H](OCCc3ccc(O)c(O)c3)O[C@H](CO[C@@H]3O[C@H](CO)[C@@H](O)[C@H](O)[C@H]3O)[C@H]2OC(=O)/C=C/c2ccc(O)c(O)c2)[C@H](O)[C@H](O)[C@H]1O
inactive: [1] | [2] | [3] | [4] | [7] | [5] | [6]

COc1cccc(N)c1
inactive: [1] | [2] | [3] | [4] | [7] | [5] | [6]

O=C(O)/C=C/C(=O)O
inactive: [1] | [2] | [3] | [4] | [7] | [5] | [6]

O=C(O)c1ccccc1Cl
inactive: [1] | [2] | [3] | [4] | [7] | [5] | [6]

C1CCOC1
inactive: [1] | [2] | [3] | [4] | [7] | [5] | [6]

O=C(O)CN(CC(=O)O)CC(=O)O
inactive: [1] | [2] | [3] | [4] | [7] | [5] | [6]

NC(=S)NNC(N)=S
inactive: [1] | [2] | [3] | [4] | [5] | [6]

CC(C)(O)C(=O)O
inactive: [1] | [2] | [3] | [4] | [7] | [5] | [6]

N#CC1(O)CCCCC1
inactive: [1] | [2] | [3] | [4] | [7] | [5] | [6]

c1ccc2n[nH]nc2c1
inactive: [1] | [2] | [3] | [4] | [7] | [5] | [6]

Cc1cc(C2(c3cc(C)c(O)cc3C)OS(=O)(=O)c3ccccc32)c(C)cc1O
inactive: [1] | [2] | [3] | [4] | [7] | [5] | [6]

O=Cc1cccc(Br)c1
inactive: [1] | [2] | [3] | [4] | [7] | [5] | [6]

CCOCCO
inactive: [1] | [2] | [3] | [4] | [7] | [5] | [6]

CCCCC(CC)CO (stereo not drawn)
inactive: [1] | [3] | [4] | [6]

CC1CCC2CC1C2(C)C (stereo not drawn)
inactive: [1] | [2] | [3] | [5] | [6]

CC(O)CC(C)O (stereo not drawn)
inactive: [2] | [3] | [4] | [6]

Cc1cccc2cccnc12
inactive: [1] | [2] | [3] | [7] | [5] | [6]

Cc1ccc(C)c(O)c1
inactive: [2] | [3] | [4] | [7] | [5] | [6]

Cc1ccccc1Br
inactive: [2] | [3] | [7] | [5] | [6]

Cc1c(N)cccc1N
inactive: [1] | [2] | [3] | [7] | [5] | [6]

C=CCn1c(=O)n(CC=C)c(=O)n(CC=C)c1=O
inactive: [1] | [3] | [4] | [7] | [5] | [6]

CCOC(=O)C(C)C(C)=O (stereo not drawn)
inactive: [1] | [2] | [3] | [7] | [5] | [6]

CCCCOCCOCCSC#N
inactive: [1] | [3] | [4] | [7] | [5] | [6]

CCCCC(CC)CNCC(CC)CCCC (stereo not drawn)
inactive: [1] | [3] | [4] | [7] | [5] | [6]

CCCCOCCOCCOCCCC
inactive: [1] | [3] | [4] | [7] | [5] | [6]

c1ccc(Nc2ccccc2)cc1
inactive: [1] | [3] | [4] | [7] | [5] | [6]

CSCCC=O
inactive: [1] | [3] | [4] | [7] | [5] | [6]

CSc1ccc(C=O)cc1
inactive: [1] | [3] | [4] | [5] | [6]

O=C(O)CNC(=O)c1ccc([N+](=O)[O-])cc1
inactive: [1] | [2] | [3] | [7] | [5] | [6]

Nc1c(Cl)cc(Cl)cc1Cl
inactive: [1] | [2] | [3] | [7] | [5] | [6]

COc1ccccc1[N+](=O)[O-]
inactive: [2] | [3] | [4] | [7] | [5] | [6]
